Screening results from PubChem BioAssay.
RGS4 inh: human RGS4 inhibition; P49798; Transcreener GDP fluorescence polarization, RGS4-accelerated GTP hydrolysis; 390,000 compounds, 0.039% hits; Potency, µM (series often up to 114 µM), without a hit: at the highest dose activity change, negative = inhibition, actives largely listed as inhibitors; also: % is scaled to controls: 0 for no effect and ±100 for the full control effect; nearly all actives have a fitted effect of over 75% in size
Target sequence (P49798 whole entry, looked up): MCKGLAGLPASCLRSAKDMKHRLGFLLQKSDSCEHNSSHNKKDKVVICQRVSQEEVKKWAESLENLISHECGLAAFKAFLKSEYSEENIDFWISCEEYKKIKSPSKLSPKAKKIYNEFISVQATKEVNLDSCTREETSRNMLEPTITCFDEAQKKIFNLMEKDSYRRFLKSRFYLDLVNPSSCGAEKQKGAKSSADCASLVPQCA
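MLSMR compounds (23 nl, pin-transferred) preincubated 10 min at room temperature with a 500nM (2x) first reagent, then RGS4 at 900nM (2x) plus Transcreener GDP mix added; fluorescence polarization (620/688 nm) read before and after 90 min at 30 °C.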
SW480 rereplic: DNA re-replication induction in SW480 cells | AID 624297 | SW480 DNA re-replication, Hoechst DNA content imaging, 48 h | Potency, µM (top dose mostly 46.1 µM), inactives show at the top dose re-replication activation, hits mostly activators | 340,000 compounds, 1.8% hits; also: % of control where 0% means no effect; nearly all actives have a fitted effect of over 55% in size
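Treated cells incubate 48 hr (37 C, 5% CO2), are stained 40 min with Hoechst, and nuclear fluorescence is enumerated; a rise in nuclei with high DNA signal marks re-replication.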
KB-V1 cytotox: kills drug-selected multidrug resistant KB-V1 cells. KB-V1 MDR cells viability, CellTiter-Glo, 72 h. Potency, µM (titrated, usually from 46.1 µM), actives largely listed as cytotoxic. 400,000 compounds, 3.4% hits. AID 1347076; also: % is scaled to controls: 0 for no effect and ±100 for the full control effect; nearly all actives have a fitted effect of over 60% in size
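KB-V1, DMEM (no phenol red) + 10% FBS; cpd pin-transferred, titration series; 72 h, 37 degrees C; CellTiter-Glo, luminescence. Data normalized, curve-fit.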
MCF10A rerep: induces DNA re-replication in MCF 10a normal breast cells. MCF 10A DNA re-replication, Hoechst nuclear intensity, 48 h. Potency, µM (highest dose often 46.1 µM), for the others: at the highest dose activity, positive = re-replication, usual class: activators. 350,000 compounds, 2.9% hits. AID 624296; also: % of control where 0% means no effect; nearly all actives have a fitted effect of over 50% in size
KB-3-1 cytotox: KB-3-1 parental cell cytotoxicity | KB-3-1 viability, CellTiter-Glo ATP luminescence, 72 h | 400,000 compounds, 1.4% hits | Potency, µM (top dose mostly 46.1 µM), actives largely listed as cytotoxic | AID 1347075; also: % is scaled to controls: 0 for no effect and ±100 for the full control effect; nearly all actives have a fitted effect of over 60% in size
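Screening of KB-3-1 cells (DMEM, 10% FBS, phenol-red free) ran from lowest to highest compound concentration; after 72 h at 37 °C viability was read luminescently and curves fitted.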
PTAP TSG101 blk: blocks PTAP/TSG101 interaction to inhibit HIV-1 budding; 340,000 tested, under 10 active; Potency, µM (doses to about 115 µM), inactives show at the highest dose activity change, negative = inhibition, actives largely listed as inhibitors; Q99816; Fluorescence polarization, FITC-PTAP peptide / Tsg101 binding; AID 493005; active = well fitted inhibition curve with a large enough effect in the main read-out, with a control signal flat, not every such curve was filed as active; inconclusive = small, poorly fitted or top-dose-only effect, or effect the other way, or a change in a side signal; inactive = no such curve, though single readings can be large or run the other way; also: % of control where 0% means no effect
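Fluorescence polarization binding of Tsg101 binding domain (10 uM final) to FITC-labeled PTAP peptide (50 nM final) in HEPES pH 7.5 buffer with NaCl, Tween 20, EDTA, TCEP. Compounds added before peptide; binding 20 min at RT.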
Active calls of the source: *; i = inactive; ? = inconclusive; nt = not tested or not shown; [ ] = remark or other dose. Rows were chosen to be rich in hits. Some 6.6% of all compounds tested hit in one or more screens of this group. Unless noted, calls follow the shape of the dose curve; as a rule, active = well fitted curve in the direction sought with a large enough effect; inconclusive = small, poorly fitted or top-dose-only effect, or another doubt; inactive = no such curve, though single readings can be large; an effect the other way counts as inactive or inconclusive. Potency is read from the fitted curve at half-maximal effect.

SMILES	RGS4 inh	SW480 rereplic	KB-V1 cytotox	MCF10A rerep	KB-3-1 cytotox	PTAP TSG101 blk
CN(Cc1ccccc1)S(=O)(=O)c1cccc2cccnc12	-18%	-22%	21µM*	0%	i	-7%
COC(=O)CN(C#N)c1nc(N(C)C)nc(N(C)C)n1	-9%	-88%	i	2%	i	-1%
CN(C)c1ccc(CNC(=O)c2cnc3sc(N4CCOCC4)nn3c2=O)cc1	-28%	nt	nt	nt	nt	nt
COC(=O)[C@H](C)NS(=O)(=O)C1CC1	nt	nt	i	nt	i	nt
Cc1ccc(S(=O)(=O)N2CCOCC2)cc1C(=O)Nc1ccc(N2CCCCCC2)cc1	-33%	31%	?	?	3.7µM*	0%
O=c1ccc(C(F)(F)F)cn1Cc1cc(=O)n2ccsc2n1	22%	-4%	i	3%	i	1%
Cc1ccc(CCNC(=O)c2cnc3c(C)cccn3c2=O)cc1	6%	nt	i	nt	i	nt
Cc1cccc(C(=O)Nc2cccc(C(=O)N/N=C/c3ccc4c(c3)OCO4)c2)c1	3%	23µM*	i	13µM*	13µM*	-3%
CN(C(=O)c1cccc(NC(=O)Cc2ccc(NC(=O)C3CCCN(C(=O)C4CCCCC4)C3)cc2)c1)C1CCCC1 (stereo not given)	20%	?	i	15%	i	-1%
CC(=O)c1ccc(NC(=O)CN(C)S(=O)(=O)c2cccc3nsnc23)cc1	13%	nt	i	nt	i	nt
COc1ccc(CCNC(=O)CCc2c(C)c3cc4c(C)c(C)oc4cc3oc2=O)cc1	2%	nt	nt	nt	nt	nt
CSc1ccccc1NC(=O)c1ccccc1N(Cc1ccccc1)S(C)(=O)=O	-1%	-3%	9.2µM*	0%	i	-9%
Cc1ccc(-n2nc3c(=O)n(C(C)C(=O)NCc4ccc(Cl)cc4)nc(C)c3c2C)cc1 (stereo not given)	-9%[56.9 µM]	-1%	i	0%	8.2µM*	-4%
O=C1C2CCCCN2C(=O)N1CCN1CCN(c2cccc(Cl)c2)CC1 (stereo not given)	1%	-3%	i	0%	i	0%
COC(=O)N1CCc2c(sc(NC(=O)C3=COCCO3)c2C#N)C1	-18%	1.5µM*	?	2.1µM*	2.3µM*	-1%
CCCCn1c(SCC(=O)Nc2ccc3c(c2)OCCO3)nnc1C(CC)N(C)C (stereo not given)	-13%	0%	i	3%	i	1%
CCOC(=O)C1=C(N)Oc2cc(O)ccc2C1c1ccccc1 (stereo not given)	-9%	23%	?	?	?	-1%
COc1ccc(CCN2C(=O)CSC2=Nc2ccc(C(C)C)cc2)cc1OC	-3%	9.2µM*	3.3µM*	16µM*	3.7µM*	-6%
Cc1cccc2cc(C#N)c(NCCCn3ccnc3)nc12	43%	?	15µM*	?	i	0%
Cc1cc(SCC(=O)N/N=C/c2ccc(O)cc2O)nc2ccccc12	-1%	12µM*	i	18%	?	3%
COc1ccc(N2C(=O)c3cccc4cccc(c34)C2=O)cc1	-4%	13µM*	i	2%	i	2%
O=S(=O)(c1cc(F)ccc1F)N1CCN(c2ncnc3ccccc23)CC1	5%	18µM*	9.2µM*	5.8µM*	5.2µM*	-1%
O=C(NC1CC(=O)N(c2ccc(F)cc2)C1)c1cc2ccccc2o1 (stereo not given)	-36%	nt	nt	nt	nt	nt
Cc1ccc(Cn2nnnc2CN2CCC(c3nc4ccc(Cl)cc4[nH]3)CC2)cc1	1%	12%	3.3µM*	?	18µM*	-6%
Cc1ccc2cccc(NS(=O)(=O)c3ccccc3)c2n1	1%	?	?	3.3µM*	?	-2%
COc1cccc(C#Cc2c(C=O)n(C)c3ccccc23)c1	-5%	2.3µM*	?	?	i	7%
CCc1ccccc1NC(=O)CN(c1cc(C(F)(F)F)ccc1Cl)S(=O)(=O)c1ccccc1	15%	nt	i	nt	i	nt
Cc1ccc(S(=O)(=O)NC(=O)Nc2ccc(N(C)C)cc2)cc1	-122%	7.3µM*	i	19%	?	-2%
